# EBV LMP1 NFkB: inhibitors of Epstein-Barr LMP1-induced NF-kappaB reporter; LMP1-induced NF-kappaB luciferase reporter cells, luminescence; inhibition, % at 12.5 µM; 350,000 compounds, 0.69% hits; AID 504558; in the data active = inhibition above about 41%;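 note: 0% = neutral control wells and 100% = reference inhibitor control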
# TWEAK-Fn14 inh: inhibitors of TWEAK-Fn14 interaction signaling. TWEAK-stimulated Fn14 reporter cells, luciferase luminescence, 8 h. inhibition, % at 10 µM. 360,000 compounds, 2% hits; in the data active = inhibition above about 50%
# EWS-Fli block: blocks EWS/Fli oncoprotein-driven transcription; A673 NR0B1-luciferase reporter, viability-normalised; inhibition, % at 12.6 µM; 350,000 compounds, 0.67% hits; AID 651661;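 active = mean inhibition of at least 50% after viability correction, with every replicate also passing that limit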;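 note: firefly luciferase signal divided by Alamar Blue viability fluorescence both relative to DMSO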
# LGR2 inh: inhibitors of bursicon-induced Drosophila LGR2 receptor cAMP signaling. HEK293 LGR2, CRE-luciferase, bursicon-stimulated, 4 h. inhibition, % at 9.99 µM. 380,000 compounds, 0.35% hits. AID 720647;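 active = drop in luminescence signal, shown as inhibition above about 50% in the replicate tests, limit read from the data, passing the limit was not always enough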;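 note: agonist challenge used bursicon conditioned medium at about half maximal strength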
# TROY signal inh: inhibitors of TROY-dependent NF-kB signaling; Q293 LMP1-TROYcd NF-kB luciferase reporter, 4 h; inhibition, % at 10 µM; 360,000 compounds, 0.98% hits; AID 1347056;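 active = compounds whose plate-normalised and pattern-corrected inhibition of the luciferase reporter signal at the single screening dose is 50% or more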
# PAX8 reporter: inhibitors of PAX8 transcriptional activity in RMG-I cells; AID 652154; RMG-I TPO-luciferase reporter, SteadyGlo, 24 h; 360,000 compounds, 1.2% hits; inhibition, % at 12.6 µM;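 active = mean replicate inhibition at least 60% with every replicate also reaching 60%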;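 note: luciferase light reporting Pax8 driven TPO promoter activity; plate controls were median of neutral control wells for no effect and mitoxantrone controls for full effect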
# DNA binding: binds DNA displacing acridine orange; shares compounds with EWS-Fli block; salmon sperm DNA acridine orange fluorescence polarization; AC35, µM (series often up to 68 µM), without a hit: at the top dose activity change, negative = DNA binding; 640 compounds, 2% hits;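 active = fitted curve reaches a 35% signal fall AC35 below twice the sample's top valid tested dose, actives reach about 48 µM in these data; inactive = the rest, including activity in the rising direction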;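 note: lower polarization ratio signals compound binding to DNA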
# * = called active by the depositor; · = no result shown. Rows were chosen to be rich in hits. Some 3.1% of all compounds tested hit in one or more screens of this group.
SMILES,EBV LMP1 NFkB,TWEAK-Fn14 inh,EWS-Fli block,LGR2 inh,TROY signal inh,PAX8 reporter,DNA binding
C[C@@H]1CN([C@H](C)CO)C(=O)c2ccccc2-c2ccccc2CO[C@H]1CN(C)C(=O)Nc1ccccc1,·,·,2.1,-3.9,·,·,·
COc1ccccc1C(=O)NCCn1cc(SCC(=O)NCC2CCCO2)c2ccccc21 (stereo not drawn),15.6,9.5,-3.8,-1.3,-0.3,·,·
C[C@H](CO)N1C[C@H](C)[C@H](CN(C)Cc2ccc(C(=O)Nc3ccccc3N)cc2)Oc2ccc(NS(=O)(=O)c3cccs3)cc2C1=O,·,·,53.9*,-19.8,·,·,-4.1%
C[C@@H]1CN([C@@H](C)CO)S(=O)(=O)c2ccc(C#Cc3ccncc3)cc2O[C@H]1CN(C)S(=O)(=O)c1ccccc1,·,·,72.6*,36.2,·,·,5.8%
CCCN(C)C[C@H]1Oc2ncc(-c3ccccc3)cc2C(=O)N([C@@H](C)CO)C[C@H]1C,·,·,56.0*,·,·,-4.9,-10.4%
CN=c1scc(-c2ccccc2F)n1/N=C/c1ccc(O)c(O)c1O,38.6,98.7*,56.0*,69.5*,91.9*,83.1*,-2.8%
C/C(=C\c1ccccc1)C(=O)N1CCC=CC1=O,·,·,55.4*,·,·,20.3,-3.2%
CCn1c(C)cc(C(=O)CN2C(=O)c3ccccc3S2(=O)=O)c1C,73.1*,92.9*,77.9*,72.3*,82.5*,34.6,2.8%
C[C@@H]1CN([C@H](C)CO)C(=O)c2cc(-c3ccc(F)cc3)cnc2O[C@H]1CN(C)C(=O)c1ccncc1,·,·,6.7,0.6,·,·,·
C[C@@H](NC(=O)C[C@@H]1C[C@@H]2c3cc(NC(=O)Nc4ccccc4F)ccc3O[C@@H]2[C@@H](CO)O1)c1ccccc1,·,·,-4.4,-11.1,·,7.9,·
CC1CCC(C(C)C)C(OC(=O)COC(=O)c2cccn2C)C1 (stereo not drawn),4.9,16.3,·,·,5.0,·,·
CN1CCN(CCCNC(=O)c2ccc(/C=C3\Sc4ccccc4N(Cc4ccc(F)cc4)C3=O)cc2)CC1,8.0,-52.5,23.4,4.1,-10.6,12.1,·
O=C(N/N=C/c1cccs1)c1n[nH]c2c1CCCC2,68.3*,93.5*,51.9*,76.1*,67.7*,64.6*,-14.3%
CC(C)NC(=O)Nc1ccc2c(c1)C(=O)N([C@H](C)CO)C[C@@H](C)[C@H](CN(C)C(=O)CCCN(C)C)OCCCC[C@@H](C)O2,·,·,·,-6.1,·,-3.0,·
Cc1cc(Br)ccc1N=C1C(=O)Nc2ccccc21,-9.7,-3.9,55.1*,14.2,-15.9,10.3,-2.4%
COc1ccc2c3c(n(C)c2c1)[C@@H](CO)N(C(=O)C1CCC1)CC31CCN(Cc2cccc(F)c2)CC1,·,·,32.9,0.5,·,35.2,·
COC(=O)C[C@@H]1CC[C@@H]2[C@H](COc3ccc(NC(=O)c4ccc(F)cc4)cc3C(=O)N2C)O1,·,·,57.1*,7.6,·,3.0,10.9%
C[C@@H]1CN([C@@H](C)CO)C(=O)c2cc(NC(=O)Nc3ccc(C(F)(F)F)cc3)ccc2O[C@@H](C)CCCCO[C@@H]1CN(C)C(=O)CCCN(C)C,·,·,-0.9,6.8,·,3.8,·
O=C(Nc1ccc(Br)cc1)c1ccc(F)c(S(=O)(=O)N2CCN(c3ccccn3)CC2)c1,25.0,53.1*,59.2*,8.0,32.5,40.4,-6.0%
COc1ccc(S(=O)(=O)Nc2cccc3c2O[C@H](CN(C)Cc2ccncc2)[C@H](C)CN([C@H](C)CO)C3=O)cc1,·,·,13.3,-4.0,·,-2.5,·
O=C(O)c1ccccc1C(=O)Nc1ccc(Oc2cccc3ccccc23)cc1,23.5,87.8*,85.7*,18.3,71.0*,26.1,-8.5%
CCC(=O)N1CC[C@@H]2[C@H]1c1cc(-c3cccc(F)c3)ccc1N(C)[C@@H]2CO,·,·,3.4,-12.1,·,13.8,·
C[C@H]1CN([C@@H](C)CO)S(=O)(=O)c2ccc(C#Cc3ccncc3)cc2O[C@@H]1CN(C)S(=O)(=O)c1ccccc1,·,·,53.4*,11.0,·,·,-5.5%
CN=c1scc(-c2ccccc2F)n1/N=C/c1ccc[nH]1,82.5*,104.9*,87.2*,93.3*,82.9*,95.6*,-8.2%
C[C@@H]1CCCCO[C@H](CN(C)Cc2ccc(C(=O)Nc3ccccc3N)cc2)[C@@H](C)CN([C@H](C)CO)C(=O)c2cc(NS(=O)(=O)c3ccc(Cl)cc3)ccc2O1,·,·,61.1*,10.3,·,38.4,-13.0%
SMILES,EBV LMP1 NFkB,TWEAK-Fn14 inh,EWS-Fli block,LGR2 inh,TROY signal inh,PAX8 reporter,DNA binding
COC(=O)C[C@@H]1CC[C@@H]2[C@H](COc3ccc(NC(=O)Nc4ccc(C#N)cc4)cc3C(=O)N2C)O1,·,·,52.7*,-0.5,·,-14.7,-1.6%
O=C1CCC2S/C(=C/Nc3ccc(C(F)(F)F)cc3)C(=O)N12 (stereo not drawn),51.3*,86.0*,85.6*,-33.0,-37.0,71.9*,-1.5%
O=C(C[C@@H]1CC[C@@H]2[C@H](COC[C@@H](O)CN2S(=O)(=O)c2ccc(F)cc2)O1)NCc1ccc(Cl)c(Cl)c1,·,·,76.3*,18.7,·,20.6,-15.5%
C[C@H]1CN([C@@H](C)CO)C(=O)c2cccc(NS(=O)(=O)c3ccc(Cl)cc3)c2O[C@H]1CN(C)Cc1ccncc1,·,·,1.3,0.4,·,2.1,·
Nc1ccccc1SCC(=O)Nc1ccc2c(c1)OCO2,-28.8,-35.5,-46.9,-38.9,3.7,-102.3,·
Cc1ccc(S(=O)(=O)N2C(c3ccc(Cl)c(Cl)c3)CC=C(C(=O)O)C2c2ccc(Cl)cc2)cc1 (stereo not drawn),·,·,5.7,9.9,·,8.0,·
Cc1nc(SCC(=O)c2ccc(F)c(F)c2)[nH]c(=O)c1Oc1ccc(F)cc1,-3.1,9.6,10.1,2.5,9.1,-16.4,·
COc1ccccc1Cn1c(-c2ccco2)nc2nc3ccccc3nc21,0.9,1.2,·,·,-20.1,-37.3,·
COc1ccc(NC(=O)N(C)C[C@H]2Oc3ccc(NS(C)(=O)=O)cc3CC(=O)N([C@@H](C)CO)C[C@@H]2C)cc1,·,·,-8.3,-0.7,·,4.1,·
CCOc1ccc2nc(NC3=NC(c4ccc(OC)cc4)CC(=O)N3)nc(C)c2c1 (stereo not drawn),-8.4,-37.0,57.1*,20.4,-10.3,·,-0.8%
COC(=O)C[C@@H]1CC[C@@H]2[C@H](COc3ccc(NC(=O)Nc4cccc(C#N)c4)cc3C(=O)N2C)O1,·,·,64.5*,29.1,·,-23.1,1.1%
